Data as given in PubChem BioAssay AID2685 (National Center for Advancing Translational Sciences (NCATS), 2010).
The campaign covered roughly 320,000 compounds. About 2,100 (0.66%) were called active. Roughly 53% stayed inconclusive and do not appear here. Calls come from the whole dose curve; as a rule, active = well fitted inhibition curve with a large enough effect in the signal ratio, with a control signal flat (not every such curve was filed as active); inconclusive = small, poorly fitted or top-dose-only effect, or effect the other way, or a change in a side signal; inactive = flat fitted curve, though single readings scatter; the % refers to the signal ratio. Only a selection was taken, and actives are over-represented in it overall.

Experiment: qHTS Assay for Lipid Storage Modulators in Drosophila S3 Cells;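 for cell number change: cells counted by Cell Tracker Red CMTPX staining in the red channel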; for lipid storage change, negative = inhibition: % is set by controls: 0 for no effect and ±100 for the full control effect
Conditions: BODIPY lipid droplet fluorescence, 18-24 h, cells fed with added oleic acid; cell number change: measured here: cell count max response; series mostly up to 46.1 µM; lipid storage change, negative = inhibition: at the top concentration
Method in brief: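 Drosophila S3 cells loaded with oleic acid (400 uM, as added) and compounds at several concentrations; lipid droplets imaged by 488-nm laser-scanning cytometry, 500–530 nm intensity and object ratio to cell channel. Percent activity normalized to 20 uM Triacsin C.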
Potency is the fitted concentration of half-maximal effect.

Structure (SMILES)	lipid storage change, negative = inhibition	cell number change	Potency	outcome
O=C(N/N=C/c1ccccc1Cl)c1cccc(F)c1	13.9% (inactive)	0.333%	–	–
Cc1ccc(C)c(C2C(=O)c3ccccc3C2=O)c1	-0.949% (inactive)	-8.26%	–	–
COc1ccc(Nc2ccc([N+](=O)[O-])cn2)cn1	–	-5.41%	16.4 µM (active)	–
CCn1cc(C(=O)NCC(OC)OC)c(=O)c2cc(S(=O)(=O)N3CCOCC3)ccc21	11.9% (inactive)	–	–	–
Cc1cc(C)n2c(SCCO)nnc2n1	–	8.77%	–	inactive
CCOc1ccccc1C(=O)NC(CO)C(=O)O (stereo not drawn)	–	-20.4%	20.6 µM (active)	–
O=C(NN(CC(O)COc1ccccc1)CC(O)COc1ccccc1)c1ccccc1 (stereo not drawn)	–	-5.14%	–	inactive
O=C(Nc1ccc2c(c1)OCO2)C1CC(c2ccccc2O)=NO1 (stereo not drawn)	–	19.9%	–	inactive
COC(=O)c1ccc(Cl)c(NC(=O)CN2CCN(C)CC2)c1	–	-16%	25.9 µM (active)	–
Nc1nc(-c2ccccc2)c(-c2ccccc2)s1	2.72% (inactive)	–	–	–
COc1ccc(C(=O)OCC(=O)NCCCc2ccccc2)c(OC)c1	7.81% (inactive)	26.9%	–	–
COCCNC(=O)CCCn1c(=O)c2cc(OC)c(OC)cc2n(CC(=O)c2ccc(Cl)cc2)c1=O	-0.141% (inactive)	-4.78%	–	–
Cc1nc([N+](=O)[O-])c(C(=O)OCc2cccc(Br)c2)n1C	7.28% (inactive)	-13.6%	–	–
COc1ccc(Cn2nnc3c(=O)[nH]c(C4CCN(S(=O)(=O)c5ccc(C)cc5)CC4)nc32)cc1	–	-52.1%	13 µM (active)	–
CN(c1ccccc1)S(=O)(=O)c1ccc(C(=O)NCc2cccs2)cc1	-14.7% (inactive)	–	–	–
O=C(NC1CCCCC1)C1CCN(C(=O)c2ccccc2Cl)CC1	–	-4.35%	–	inactive
C1CCCCCC(NCCN2CCNCC2)CCCCC1	–	2.58%	–	inactive
O=C(CCCN1C(=O)S/C(=C/c2ccccc2)C1=S)Nc1ccc(C(=O)O)cc1	-1.46% (inactive)	10.3%	–	–
Cc1cc(C)cc(-n2c(C)cc(/C=N/NC(=O)c3ccncc3)c2C)c1	-9.31% (inactive)	-4.41%	–	–
CCCS(=O)(=O)c1nc(S(=O)(=O)c2ccc(C)cc2)c(N2CCC3(CC2)OCCO3)s1	17.8% (inactive)	-26.8%	–	–
CCn1c2ccccc2c2cc(N=C3SC(CC(=O)Nc4ccccc4OC)C(=O)N3C)ccc21 (stereo not drawn)	3.11% (inactive)	–	–	–
Cc1cc(C)cc(NC(=O)CSc2nc3ccccc3nc2N2CCCCC2)c1	25% (inactive)	10.1%	–	–
COc1ccccc1NC(=O)c1nc(S(=O)(=O)Cc2ccccc2)ncc1Cl	–	-4.72%	–	inactive
CC1Cc2ccccc2N1C(=O)CSc1nnc(Cn2nnc3ccccc32)n1C (stereo not drawn)	-0.751% (inactive)	-16.3%	–	–

Structure (SMILES)	lipid storage change, negative = inhibition	cell number change	Potency	outcome
CCn1nc(C)c(CN2CCCC(CO)(Cc3ccccc3)C2)c1C (stereo not drawn)	-2.88% (inactive)	6.82%	–	–
CN(C)CCOC(=O)c1ccc2c(c1)S(=O)(=O)c1ccccc1C2=O	17.4% (inactive)	0.995%	–	–
CN1CCN(C(c2ccccn2)c2cc(Cl)c3cccnc3c2O)CC1 (stereo not drawn)	–	–	–	inactive
CCCC1(C(=O)OC)NC(c2ccco2)C2C(=O)N(c3ccc(C)cc3)C(=O)C21 (stereo not drawn)	0.487% (inactive)	3.89%	–	–
O=C(O)c1ccc(NS(=O)(=O)c2ccc(N3CCCC3)c([N+](=O)[O-])c2)cc1	0.165% (inactive)	8.51%	–	–
CC(NC(=O)NCCCC(=O)O)(C(F)(F)F)C(F)(F)F	–	-5.28%	29.1 µM (active)	–
CC(=O)Nc1ccc(S(=O)(=O)NC(C)c2nc(-c3ccccc3)no2)cc1 (stereo not drawn)	–	16.2%	–	inactive
COc1ccccc1NC(=O)c1ccc(-n2ccnc2)c([N+](=O)[O-])c1	9.53% (inactive)	13%	–	–
O=C(N1CCCCC1)C12CC3CC(CC(C3)C1)C2	0.667% (inactive)	-0.102%	–	–
COc1ccc(OCC(=O)NCCc2c[nH]c3ccccc23)cc1	-6.71% (inactive)	-0.0954%	–	–
O=C(O)c1ccccc1N/N=C/C1=C(N2CCOCC2)C(=C\c2ccccc2)/CC1	–	–	–	inactive
COC(=O)C1=C(C)N=C2SC(C#N)=C(N)N2C1c1cc(OC)c(OC)c(OC)c1 (stereo not drawn)	-7.72% (inactive)	2.55%	–	–
Cc1ccc(OCC(O)CN2CCN(CCO)CC2)c(C)c1 (stereo not drawn)	-4.99% (inactive)	3.63%	–	–
CC1CN(S(=O)(=O)c2cccc(C(=O)Nc3ccccc3N3CCCCC3)c2)CC(C)O1 (stereo not drawn)	–	-19.1%	23.1 µM (active)	–
Cc1ccccc1NS(=O)(=O)c1ccc(OCC(=O)NCc2ccccn2)cc1	5.38% (inactive)	6.59%	–	–
O=C(Nc1c2c(nn1-c1ccc(F)cc1)CS(=O)(=O)C2)c1ccc(S(=O)(=O)N2CCOCC2)cc1	-1.48% (inactive)	-2.12%	–	–
CCCCN(CC)C(=O)c1oc2ccc(S(=O)(=O)N3CCCC3)cc2c1C	–	-20.1%	11.6 µM (active)	–
O=C(Nc1cccc(NC(=O)c2ccccc2[N+](=O)[O-])n1)c1ccccc1[N+](=O)[O-]	–	-14.1%	–	inactive
COCC(=O)NCCSc1c(C)[nH]c2ccccc12	–	–	–	inactive
CC(/C=C/c1ccccc1)=N/NC(=O)c1cnccn1	8.89% (inactive)	9.37%	–	–
O=C(Cc1ccccc1)NCC(=O)OCC(=O)c1cccc([N+](=O)[O-])c1	-0.459% (inactive)	9.41%	–	–
Cc1ccccc1-n1ncc2c1CC(C)(C)CC2NC(=O)CCC(F)(F)F (stereo not drawn)	3.89% (inactive)	7.77%	–	–
O=[N+]([O-])c1cc([N+](=O)[O-])c2cc3ccccc3nc2c1	–	-20.7%	3.26 µM (active)	–
O=c1[nH]c(=O)c2nnc(N/N=C\c3ccc(O)cc3)nc2[nH]1	1.17% (inactive)	-0.285%	–	–

Structure (SMILES)	lipid storage change, negative = inhibition	cell number change	Potency	outcome
CCc1ccc2oc(=O)cc(CN3CCN(Cc4ccccc4)CC3)c2c1	–	4.49%	–	inactive
CCN1CCN(Cc2ccc(NC(=O)c3ccc(C)c(NC(=O)c4ccnnc4)c3)cc2C(F)(F)F)CC1	15.2% (inactive)	–	–	–
O=C(Nc1nc(-c2cccs2)c(C(=O)C(F)(F)F)s1)c1ccccc1	-1.08% (inactive)	–	–	–
Cc1ccc(-c2cc([C@H]3[C@H]4C=CC[C@@H](C)[C@@H]4C(=O)N3Cc3ccccc3)ccc2F)cc1	8.48% (inactive)	-1.15%	–	–
O=C(Cc1ccc([N+](=O)[O-])cc1)N1CCN(c2ccc([N+](=O)[O-])cc2)CC1	-12.1% (inactive)	2.07%	–	–
CN1C(=O)/C(=C/c2ccc(O)c([N+](=O)[O-])c2)N(C)C1=S	3.49% (inactive)	0.447%	–	–
O=C(O)c1ccc(N/N=C/c2cn(Cc3ccc(F)cc3)c3ccccc23)cc1	7.6% (inactive)	0.719%	–	–
O=P(O)(OCc1ccccc1)OCc1ccccc1	5.37% (inactive)	4.18%	–	–
Cc1ccc(C(=O)CSc2nnc(-c3ccccc3)n2-c2ccccc2)o1	–	6.85%	–	inactive
CCCN1CCc2c(sc(NC(=S)NC(=O)c3ccccc3)c2C#N)C1	-2.06% (inactive)	3.88%	–	–
CCc1ccc(N(CC(=O)NC(C)(C)C)C(=O)CCC(=O)Nc2ccccn2)cc1	-5.7% (inactive)	19.3%	–	–
O=C(CCNC(=O)c1ccccc1)Nc1nc2ccccc2s1	–	12%	3.66 µM (active)	–
COc1cc(/C=C2\C(=N)N3N=CSC3=NC2=O)ccc1OS(=O)(=O)c1ccccc1[N+](=O)[O-]	-23.3% (inactive)	-11.4%	–	–
CC(O)CCc1nc2ccc(C(=O)O)cc2[nH]1 (stereo not drawn)	-7.1% (inactive)	3.44%	–	–
CSCC[C@H](NC(=O)Nc1cccc(Br)c1)C(=O)O	-5.56% (inactive)	8.72%	–	–
COc1ccc(C(=O)NCC(=O)O)cc1	–	-3.91%	16.4 µM (active)	–
COc1ccc(C(C)=O)cc1CSc1nnc(Nc2ccccc2)s1	–	-8.23%	2.31 µM (active)	–
CC(C)CSc1nc2c(c(=O)[nH]c(=O)n2C)n1CCc1ccccc1	–	0.065%	–	inactive
CCCCNC(=O)COc1ccccc1C(=O)c1cc(C#N)c(=O)n(CCOC)c1	8.97% (inactive)	1.51%	–	–
COc1ccc(C2=NN(C(=O)CSc3ncccn3)C(c3ccc(OC)cc3)C2)cc1 (stereo not drawn)	-17.9% (inactive)	-13.6%	–	–
CC(=O)NC1(C(F)(F)F)C(=O)Nc2c1c(=O)n(C)c(=O)n2C (stereo not drawn)	-1.58% (inactive)	-13.1%	–	–
Cc1cc(/C(N)=N/OC(=O)Nc2ccccc2)no1	–	22.2%	–	inactive
CCOC(=O)C(N)CSC1CC(=O)N(c2ccc(OC)cc2)C1=O (stereo not drawn)	–	-13.3%	3.26 µM (active)	–
O=S(=O)(c1ccc(Oc2ccc(Br)cc2)cc1)N1CCOCC1	–	-10%	13 µM (active)	–

Structure (SMILES)	lipid storage change, negative = inhibition	cell number change	Potency	outcome
Cc1nn(S(=O)(=O)N2CCOCC2)c(C)c1Br	-9.45% (inactive)	-1.55%	–	–
O=C(O)c1ccc(-n2nnnc2SCc2ccccc2)cc1	–	17.8%	–	inactive
COc1cc2c(cc1OC)C(=O)N1[C@H]3c4cc(Cl)ccc4OC[C@@H]3[C@H](c3ccccc3)[C@]1(C)C(=O)N2	–	-5.54%	2.06 µM (active)	–
Cn1cc(-c2ccc(Cl)cc2)cc(C#N)c1=O	4.19% (inactive)	–	–	–
CCOC(=O)N1CCN(CC(O)COc2ccccc2C(C)C)CC1 (stereo not drawn)	-5.66% (inactive)	-2.25%	–	–
CS(=O)(=O)c1ccccc1C(=O)Nc1cccc(-c2nc3ccccc3o2)c1	–	-20.6%	13 µM (active)	–
Cc1nn(Cc2ccc(C(=O)O)o2)c(C)c1[N+](=O)[O-]	–	19.3%	–	inactive
O=C(CCc1nc2ccccc2c(=O)[nH]1)OCc1cccc(C(F)(F)F)c1	-1.93% (inactive)	-19.1%	–	–
OCCC1CN(Cc2nc3c(s2)CCCC3)CCN1Cc1ccccc1 (stereo not drawn)	8.62% (inactive)	17.4%	–	–
CN1CCN(Cc2nc(N)nc(Nc3ccc4c(c3)OCCO4)n2)CC1	1.73% (inactive)	-0.153%	–	–
O=C1CCCc2ccccc2N1	5.18% (inactive)	15.4%	–	–
O=C(c1ccco1)N1CCCC(c2nc3c(nnn3Cc3ccccc3)c(=O)[nH]2)C1 (stereo not drawn)	7.52% (inactive)	1.8%	–	–
COc1cccc2cc(C(=O)NCCc3ccccc3)c(=O)oc12	6.67% (inactive)	4.66%	–	–
O=C(CCCCCNC(=O)N1CCn2c1nc1ccccc12)NCc1ccccc1	–	11.3%	–	inactive
Cn1c(C(=O)Nc2ccccc2)cc2sccc21	-9.82% (inactive)	-17.5%	–	–
COC(=O)COc1nsnc1N1CCOCC1	–	1.29%	5.8 µM (active)	–
O=C(Nc1ccc(-n2cc(Cl)cn2)cc1)c1ccncc1	-2.29% (inactive)	13%	–	–
O=C(NCCCN=C1NS(=O)(=O)c2ccccc21)c1ccc(S(=O)(=O)N2CCCCC2)cc1	–	-7.55%	8.2 µM (active)	–
O=C(NCCc1c[nH]c2ccccc12)C(=O)NCC(c1ccco1)N1CCN(c2ccccc2)CC1 (stereo not drawn)	20.1% (inactive)	-12.5%	–	–
O=C(O)COc1ccc(/C=N/NC(=O)c2ccccc2Br)cc1	-20% (inactive)	-13.2%	–	–
COCc1nnc(NS(=O)(=O)c2c(C)cc(C)cc2C)s1	–	-24.8%	18.4 µM (active)	–
Cc1onc(-c2ccccc2)c1C(=O)N/N=C/c1ccc(Br)cc1	24.8% (inactive)	8.96%	–	–
